Compounds without any hit were thinned out: in the full panel of roughly 79,000, 15% have a hit. A number with no mark means an inactive call. Active and inactive are the calls of the source. Cut-off read from the data, not from the text of the source: active = growth inhibition above about 70%; inactive = the rest.
How the values were obtained:
[1] = NCI Yeast Anticancer Drug Screen. Data for the rad50 strain (AID 155);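 note: 0% = growth of vehicle-only cultures of the same strain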; settings: S. cerevisiae rad50 strain growth inhibition; at 50.0 µM; stronger effect = higher value
Summary of the method: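 Compounds were tested on a yeast strain with an engineered DNA damage repair alteration; the reported value is growth inhibition normalised to vehicle treatment.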

[2] = NCI Yeast Anticancer Drug Screen. Data for the mec2-1 strain (AID 157); settings: S. cerevisiae mec2-1 strain, at 50.0 µM, stronger effect = higher value
Summary of the method: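 Yeast mec2-1 mutant treated with compound. Readout: growth inhibition vs vehicle controls.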

[3] = NCI Yeast Anticancer Drug Screen. Data for the sgs1 mgt1 strain (AID 161);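 note: 0% = growth of cultures given vehicle only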; settings: S. cerevisiae sgs1 mgt1 strain, at 50.0 µM, stronger effect = higher value
Summary of the method: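 Read-out: growth inhibition vs vehicle controls. Cells: mutant yeast strain deficient in DNA damage repair.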

[4] = NCI Yeast Anticancer Drug Screen. Data for the cln2 rad14 strain (AID 165);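 note: 0% = growth equal to vehicle treated cultures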; settings: S. cerevisiae cln2 rad14 strain, at 50.0 µM, stronger effect = higher value
Summary of the method: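 cln2 rad14 yeast strain; compound exposure; growth inhibition read vs vehicle controls.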

[5] = NCI Yeast Anticancer Drug Screen. Data for the bub3 strain (AID 167); settings: S. cerevisiae bub3 mutant strain, at 50.0 µM, stronger effect = higher value
Summary of the method: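 Growth of a checkpoint-deficient yeast mutant is measured after compound exposure. Values represent inhibition relative to vehicle.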

[6] = NCI Yeast Anticancer Drug Screen. Data for the mlh1 rad18 strain (AID 175); settings: S. cerevisiae mlh1 rad18 strain growth inhibition; at 50.0 µM; stronger effect = higher value
Summary of the method: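 Yeast w/ defined DNA-repair lesions; compound exposure; growth vs vehicle controls → % inhibition.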

| Compound | growth inhibition [1] | growth inhibition [2] | growth inhibition [3] | growth inhibition [4] | growth inhibition [5] | growth inhibition [6] |
| --- | --- | --- | --- | --- | --- | --- |
| COc1ccc(N)c(C(=O)CCNC(C)=O)c1 | -23.2% | -9.7% | -21.2% | -7.05% | -26.6% | -25.4% |
| CCCCCCCCCCCCCCOc1ccc(S(=O)(=O)/N=C(\N)NC(N)=NCCCCCCCCCC)cc1 | 30.2% | -9.6% | 10.2% | -21.1% | -2.2% | 2.15% |
| CN1C(=O)n2c(nc3ccccc32)C(N2CCOCC2)(N2CCOCC2)C1=O | 44% | 56.4% | 62.9% | 29.9% | 31.4% | 45.8% |
| C[N+]1(C)C2CC(=O)CC1C1CC12 (stereo unspecified) | -10.2% | 7.4% | 4.55% | -2.15% | 12.1% | -16% |
| CC1=CC(=O)c2cc(C)ccc2C1=O | 6.1% | -15% | -8.35% | -32.5% | -2.95% | -3.25% |
| CCOC1(c2ccccc2)c2ccccc2C(C)(C)c2ccccc21 | 0.8% | 12.3% | 42% | 4.2% | 14.9% | -5.2% |
| c1ccc(CNCCCNCCCCNCCCNCc2ccccc2)cc1 | 7.75% | -5.5% | 9.4% | -10.3% | 17.8% | 7.45% |
| CC(=O)Oc1ccc(O)c(C(=O)O)c1 | 1.8% | -7.15% | -4.95% | -1.35% | 0.2% | 17.3% |
| C/C(C=C(C#N)C#N)=C\c1cccc(F)c1 | 55.7% | 28.3% | 50.6% | 48.1% | 17.5% | 53.8% |
| CC(C)Oc1c(O)c2c3c(oc(=O)n3C=CC2c2ccccc2)c1OC(C)C (stereo unspecified) | 86.8% (active) | 86.9% (active) | 88.2% (active) | 86.6% (active) | 85.5% (active) | 82.3% (active) |
| CCCCCCCCN(CCCCCCCC)CC(O)c1cc(-c2ccccc2)nc2c(-c3ccccc3)cccc12 (stereo unspecified) | 46.8% | 32.5% | 49.2% | 51.1% | 26.1% | 48.5% |
| OCCNc1nc(NCCO)c2cn[nH]c2n1 | 0.5% | 0.45% | -1.15% | -12.7% | 5.75% | 0.55% |
| C1CC2CCC1CN(C1COC(N3CC4CCC(CC4)C3)CO1)C2 (stereo unspecified) | -5.15% | 1.55% | 9.7% | 58.4% | 4.9% | -0.65% |
| CCN(CC)CCN(C(=O)c1ccc(F)cc1)c1ccccc1N | -13.2% | -34.1% | -23.6% | -11.9% | 3.85% | -23.6% |
| CN1CCN(CC2C(=O)C3CCC2C3)CC1 (stereo unspecified) | 4.6% | -20.4% | -18.4% | -7.85% | -22.7% | -10.3% |
| COc1ccc(C2c3cc4c(cc3OC(C)(OC)C2C)OCO4)c(OC)c1 (stereo unspecified) | 5.25% | 26.2% | 32.6% | -47.2% | -5.85% | 21% |
| C/C(=N\NC(=O)C[N+](C)(C)C)c1sc(-c2cccnc2)nc1C | 5.4% | -26.1% | 6.5% | 20.9% | -4.4% | -4.05% |
| Cn1ccnc1Sc1ccccn1 | -8.7% | 30.1% | 1.7% | 21.9% | 7.3% | 6.15% |
| CCCOC(=O)COc1ccccc1 | 10.1% | 5.7% | -4.3% | -45% | -11.4% | 2.4% |
| CC(=O)OCc1cc(=O)n2c([nH]c3ccccc32)c1C#N | 11.1% | 10.6% | -24.6% | -15.5% | -26.3% | -2.6% |
| O=c1[nH]c2cc(Cl)ccc2c2cc(Cl)ccc12 | 39.9% | 7.6% | 16.6% | -3.3% | -0.3% | 52.2% |

| Compound | growth inhibition [1] | growth inhibition [2] | growth inhibition [3] | growth inhibition [4] | growth inhibition [5] | growth inhibition [6] |
| --- | --- | --- | --- | --- | --- | --- |
| O=S(=O)(O)SCC1=NCCN1 | 17.9% | -5.1% | -3.55% | -34.9% | 11.2% | 9.85% |
| Cc1cc(O)c2c(c1)C(=O)c1c(-c3ccc(O)c4c3C(=O)c3c(O)c(C)cc(O)c3C4=O)ccc(O)c1C2=O | -30.7% | -19.8% | -17.1% | 9.05% | -26.8% | -24.4% |
| CC1(C)CC(OP(=O)(c2ccccc2)c2ccccc2)CC(C)(C)N1O | 5.25% | 12.8% | -6.3% | 3.1% | 13.3% | 11.2% |
| O=C1c2ccccc2C(=O)N1CCc1ncc[nH]1 | 1.45% | 17% | 0.15% | -23.9% | 6.3% | 2.9% |
| CN1CCCCC1CCO (stereo unspecified) | -1.4% | 6.7% | -11.2% | 15.9% | 3.25% | 14.1% |
| O/N=C(/CC(O)(C(F)(F)F)C(F)(F)F)c1ccccc1 | -9.1% | -18% | -7.9% | -38.8% | -6.9% | 11.8% |
| CCCCc1c2c(nc3c1CCCC3=O)C(=O)CCC2 | -11.3% | -1.95% | -14.7% | 2% | -2.45% | -9.15% |
| CCCC1(O)c2ccccc2-c2ccccc21 | 12.1% | 17.9% | -5.6% | 14.9% | 26.4% | 17% |
| COc1ccc(CCCCl)c(C2=NCCc3ccccc32)c1 | 25.2% | 12.7% | -17.3% | 12.2% | -0.55% | 1.95% |
| CC1=C(C)CC2C(=O)c3c(O)ccc(O)c3C(=O)C2C1 (stereo unspecified) | 28.9% | 44.9% | 52% | 4.15% | 39.9% | 50.1% |
| Cc1cc(=O)[nH]c2ccc(Cc3ccc(Cl)cc3)cc12 | 12.8% | 1.75% | 4.9% | 7.6% | 3.1% | 1.65% |
| O=C(NC(=O)C1CCC(=O)N1Cc1ccccc1)NC1CCC(=O)N1Cc1ccccc1 (stereo unspecified) | 3.35% | 3.1% | -26.1% | 1.8% | 0.85% | 17.2% |
| CC(=O)CC1CCCCCC1 | 4.3% | 4.3% | 0.45% | -11.3% | 2.1% | 6.3% |
| CCc1cc(-c2ccc(OC)cc2)c(C#N)c(=S)n1C1OC(CO)C(O)C(O)C1O (stereo unspecified) | 4.9% | -3.5% | 6.4% | 0.7% | 3.35% | 7.7% |
| CC1(C)CS(=O)(=O)CC(C)(C)C(=N/N)/C1=N\N | 20.1% | 26.9% | -13.2% | 5.8% | -6.95% | -18.2% |
| O=C(ON=C1c2ccccc2C(Br)C(Br)c2ccccc21)c1cc([N+](=O)[O-])cc([N+](=O)[O-])c1 (stereo unspecified) | 15.8% | 8.85% | 28.8% | -0.6% | 21.1% | 27.5% |
| c1ccc2c(CN3CCCCC3)cccc2c1 | -6.1% | -19.1% | -4.05% | 5.5% | -15.2% | -13.9% |
| O=c1cc(-c2ccc(Cl)cc2)oc2cc(OCCCOc3ccc4c(=O)cc(-c5ccc(Cl)cc5)oc4c3)ccc12 | 40.9% | 37.5% | 12.8% | -33.1% | 19.9% | 25.1% |
| CCOc1ccc(/C=C/c2ccc3ccccc3[n+]2C)cc1OCC | 16.1% | 9% | -5.3% | -14% | -1.35% | 19.7% |
| C=CCOc1ccc2cc(Br)ccc2c1 | 3.85% | -2.55% | 6.3% | -24.1% | 4.4% | 14.9% |

Source: PubChem BioAssay (NCI)
